The results in this text go back to PubChem BioAssay AID720518 (National Center for Advancing Translational Sciences (NCATS), 2013).

Records with an inconclusive call do not appear. A number with no mark means an inactive call. The call rests on the fitted dose curve.

The nature of this experiment: qHTS for Inhibitors of Cell Surface uPA Generation: Wild-type Protective Antigen (WT-PrAg) Counterscreen for Cherry-picked Compounds. Further: 0% is about no effect. The conditions noted are these: cells, WT protective antigen toxicity counterscreen; series mostly up to 115 µM; activity (protection): at the top concentration. For orientation: qHTS replaces the single test concentration by a dilution series.
With `CCCN1CCN(CC(=O)Nc2nncs2)CC1`, the “activity (protection)” value was 2.48%.

Consider `COc1cccc(CNC(=O)C2CCCN(S(=O)(=O)c3ccc4c(c3)C(C)(C)C(=O)N4C)C2)c1` (stereo unspecified), for which the “activity (protection)” value is 0.799%.

In the case of `O=C(NCc1ccc2c(c1)OCO2)c1ccccn1`, the “activity (protection)” value was 0.737%.

Take `CC(C)OC(=O)Nc1ccc(-c2ccc(NC(=O)OC(C)C)cc2Cl)c(Cl)c1`: the “activity (protection)” value is 5.2%.

`Cc1ccc(S(=O)(=O)NNC(=O)c2ccc(F)cc2)cc1`: the “activity (protection)” value was 0.393%.

Consider `O=C(C[n+]1ccccc1)Nc1ccccc1C(F)(F)F`, for which the “activity (protection)” value was 0.0894%.

On to `CC(C)C[C@H]1CN([C@@H](CC(C)C)CN2CCCC2CN2C(=S)NC[C@@H]2Cc2ccc(O)cc2)C(=S)N1CC1CCCCC1` (stereo partly specified), for which the “activity (protection)” value is -0.649%.

In the case of `CCOc1cc(/C=C(\C#N)C(=O)NCc2cccnc2)ccc1O`, the “activity (protection)” value is -1.63%.

Take `Cc1cc(OC(C)C(=O)NCc2ccccn2)c2c(C)cc(=O)oc2c1` (stereo unspecified): the “activity (protection)” value is 3.44%.

In the case of `CCOC(=O)c1ccccc1N=Cc1c(O)c2ccccc2oc1=O`, the “activity (protection)” value was -1.45%.

Consider `CCN(CC)S(=O)(=O)c1ccc(NC(=S)Nc2ccc(F)cc2)cc1`, for which the “activity (protection)” value is -1.28%.

As for `CC(C)(C)C(=O)NCCc1nc2ccccc2n1CC(=O)c1ccc(Cl)cc1`, the “activity (protection)” value is -0.94%.

With `CS/C(=C\[N+](=O)[O-])Nc1ccccc1`, the “activity (protection)” value is -2.26%.

For the compound `Cc1ccc(OCc2cc(C(=O)N(C)Cc3cc(C4CC4)n[nH]3)no2)cc1C`, the “activity (protection)” value is -1.75%.

On to `CN(C)C(=O)NC(NC(=S)Nc1ccccc1)C(Cl)(Cl)Cl` (stereo unspecified), for which the “activity (protection)” value is -1.51%.

Regarding `COc1ccc(N2CC(C(=O)Nc3nnc(SCCC4OCCO4)s3)CC2=O)cc1` (stereo unspecified), the “activity (protection)” value is -0.992%.

With `CC(CCc1ccccc1)NC(=O)c1ccc(NC(=O)c2cccc(Br)c2)cc1` (stereo unspecified), the “activity (protection)” value was -0.0435%.

For `CCCCOc1ccc(S(=O)(=O)N2CCCCC2)cc1`, the “activity (protection)” value is -0.111%.

As to `O=C(CCCC(=O)N1CCN(c2ccccc2F)CC1)c1ccccc1`, the “activity (protection)” value is 0.0653%.

Turning to `Fc1cccc(Cl)c1CSc1ccc(-c2cccnc2)nn1`, the “activity (protection)” value was -1.61%.

Regarding `COc1ccc(NC(=O)c2nn(C)c3c2CS(=O)(=O)c2ccccc2-3)cc1`, the “activity (protection)” value is -0.433%.
